This is an account of results in PubChem BioAssay (EPA / NIEHS).

As usually defined, the AC50 is the concentration giving half of the maximal activity seen.

Each structure is given as a SMILES string. Calls of active or inactive are those of the source. How the source made its calls: active means hit-call score of the fitted dose curve at least 0.9, where 1 is the maximum; inactive means score below 0.9.

E-selectin (Homo sapiens), sequence (P16581 whole entry, looked up): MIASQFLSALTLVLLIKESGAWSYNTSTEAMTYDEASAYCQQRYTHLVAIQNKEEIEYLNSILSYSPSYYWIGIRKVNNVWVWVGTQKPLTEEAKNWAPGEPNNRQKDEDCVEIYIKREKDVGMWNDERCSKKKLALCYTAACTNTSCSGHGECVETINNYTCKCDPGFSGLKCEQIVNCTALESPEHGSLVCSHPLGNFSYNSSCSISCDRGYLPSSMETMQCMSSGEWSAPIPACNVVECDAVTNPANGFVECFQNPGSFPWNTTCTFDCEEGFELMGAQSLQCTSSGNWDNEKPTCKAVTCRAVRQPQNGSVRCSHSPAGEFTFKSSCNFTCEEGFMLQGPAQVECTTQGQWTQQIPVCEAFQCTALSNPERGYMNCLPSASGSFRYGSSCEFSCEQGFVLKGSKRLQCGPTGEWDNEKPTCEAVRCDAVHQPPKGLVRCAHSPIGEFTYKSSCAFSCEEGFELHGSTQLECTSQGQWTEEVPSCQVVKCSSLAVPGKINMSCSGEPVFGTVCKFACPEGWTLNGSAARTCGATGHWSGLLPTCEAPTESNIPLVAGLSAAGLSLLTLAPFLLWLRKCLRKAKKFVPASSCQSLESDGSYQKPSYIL

Read-out in the test: E-selectin (Homo sapiens) (UniProt P16581)
In words: BSK_3C_Eselectin: BioMAP Diversity Plus: 3C Assay for Eselectin Biomarker Activity (AID 2283015). The note with it: primary human endothelial cells (HUVEC); actives raise or lower the signal. The procedure:
BSK_3C is a cell-based, multiplexed-readout assay that uses umbilical vein endothelium, a human vascular primary cell, with measurements taken at 24 hours after chemical dosing in a 96-well plate.BSK_3C_Eselectin is an assay component measured in the BSK_3C assay. It measures E-selectin antibody related to regulation of gene expression using ELISA technology.Data from the assay component BSK_3C_Eselectin was analyzed into 1 assay endpoint. This assay endpoint, BSK_3C_Eselectin, was analyzed with bidirectional fitting relative to DMSO as the negative control and baseline of activity. Using a type of binding reporter, gain or loss-of-signal activity can be used to understand changes in the signaling as they relate to the gene SELE. Furthermore, this assay endpoint can be referred to as a primary readout, because this assay has produced multiple assay endpoints where this one serves a signaling function. To generalize the intended target to other relatable targets, this assay endpoint is annotated to the cell adhesion molecules intended target family, where the subfamily is selectins.
The levels of cell surface (or secreted, indicated by the prefix "s") biomarker endpoints were measured by ELISA. Overt cytotoxicity to cells in confluent adherent cultures (all systems other than the BT system) was assessed by measuring total protein levels using sulforhodamine B (SRB) staining in parallel cultures at the time of biomarker measurements, indicated as SRB endpoints. For proliferation assays for adherent cell types, individual cell types are cultured at sub-confluence and relative cell numbers quantified by SRB staining at time points optimized for each system (48 h: 3C and CASM3C systems; 72 h: BT and HDF3CGF systems; 96 h: SAg system). SRB was performed by staining cells with 0.1% SRB after fixation with 10% TCA and reading wells at 560 nm.Viability and proliferation of PBMC (T cells) was quantified by Alamar Blue reduction for the SAg and BT systems. For PBMC viability (referred to as PBMC Cytotoxicity within the assay endpoint names), cells were plated (75,000/well in a 96-well plate) and then chemical samples added for 1 h before addition of activators, SEB and TSST-1 (20 ng/mL final concentration each). Cells were incubated for 90 h. Then, Alamar Blue (20 uL/well) (Invitrogen, Cat DAL1100) was added for 6 h, and the plates were read with a fluorescence microplate reader at 546/580 nm (excitation/emission). For PBMC proliferation, cells were plated and activated as above but incubated for only 16 h prior to addition of Alamar Blue. Plates were read after 6 h.
As for `Cc1cccc(O)c1C`, the outcome was inactive. Turning to `CCCCN1C(=O)[C@@H]([C@H](O)C2CCCCC2)NC(=O)C12CCN(Cc1ccc(Oc3ccc(C(=O)O)cc3)cc1)CC2`, the result was inactive. In the case of `CCCCCCCCCCCCCCCCOS(=O)(=O)O`, the result was inactive. Still for that read-out and setting: the value for `CC(C)CC(C)O` (stereo not given) was “inactive”; that for `c1ccc2cc3ccccc3cc2c1` was “inactive”. `c1ccc2c(c1)-c1cccc3c1c-2cc1ccccc13`: the result was inactive.

For the compound `OC[C@H]1O[C@@H]2O[C@H]3[C@H](O)[C@@H](O)[C@@H](O[C@H]4[C@H](O)[C@@H](O)[C@@H](O[C@H]5[C@H](O)[C@@H](O)[C@@H](O[C@H]6[C@H](O)[C@@H](O)[C@@H](O[C@H]7[C@H](O)[C@@H](O)[C@@H](O[C@H]1[C@H](O)[C@H]2O)O[C@@H]7CO)O[C@@H]6CO)O[C@@H]5CO)O[C@@H]4CO)O[C@@H]3CO`, the result was inactive. Consider `CCCCCCCCCCCCCCO`, for which the AC50 was 36.7 µM (active).

Take `CCCOc1ccc(S(=O)(=O)N2CCN(CC)CC2)cc1-c1nc2c(CC)n(Cc3ccccn3)nc2c(=O)[nH]1`: the outcome was inactive. As for `CCCCCCCCN(C)C`, the result was inactive.

As to `CC[C@H](C)C(=O)O[C@H]1C[C@H](O)C=C2C=C[C@H](C)[C@H](CC[C@@H](O)C[C@@H](O)CC(=O)O)[C@H]21`, the outcome was inactive. For the compound `CNC(C)=O`, the result was inactive. `NC(=O)N1c2ccccc2C=Cc2ccccc21`: the result was inactive. Turning to `CC(C)CCCCCCOC(=O)C1CCCCC1C(=O)OCCCCCCC(C)C` (stereo not given), the result was inactive. Take `NNC(=O)c1ccncc1`: the outcome was inactive. Take `Nc1ccn([C@@H]2O[C@H](CO)[C@@H](O)[C@@H]2O)c(=O)n1`: the result was inactive. For the compound `Cc1nc(-c2ccccn2)ncc1C(=O)Nn1cc(C)c2cc(F)ccc21`, the outcome was inactive.

Turning to `OC(O)(C(F)C(O)(O)C(F)(F)F)C(F)(F)F`, the result was inactive. Take `NCC(F)(F)C(F)(F)C(F)(F)C(F)(F)F`: the result was inactive. On the same count and under the same terms, the value for `NC(=O)N(O)[C@@H]1COc2cc(OCc3ccccc3)ccc21` was “inactive”; that for `Cc1nccn1-c1ccc(Sc2cccc(C3(C(N)=O)CCOCC3)c2)cc1` was “inactive”. Regarding `O=C1CN(N=Cc2ccc([N+](=O)[O-])o2)C(=O)N1`, the half-maximal activity concentration (AC50) is 9.86 µM (active). Consider `O=S(=O)(O)CCC(F)(F)C(F)(F)C(F)(F)C(F)(F)C(F)(F)C(F)(F)F`, for which the outcome was inactive. Still for that read-out and setting: for `O=S1(=O)CCCO1` the value was “inactive”; for `CCn1nc(C)c2c1C(=O)NCC(c1ccc(O)cc1)=N2`, “inactive”. With `CC(C)c1nnc2ccc(-c3ocnc3-c3cc(F)ccc3F)cn12`, the result was inactive.

Take `FC(F)=C(F)C(F)(F)C(F)(F)C(F)(F)C(F)(F)C(F)(F)C(F)(F)F`: the result was inactive. As to `Cc1ccc(S(=O)(=O)NC(=O)NN2CCCCCC2)cc1`, the result was inactive.

As to `C=CCc1cc(S(=O)(=O)c2ccc(O)c(CC=C)c2)ccc1O`, the AC50 was 20 µM (active). Consider `FC(F)(F)C(F)(F)C(F)(F)C(F)(F)C(F)(F)C(F)(F)I`, for which the result was inactive. With `CCCCCCCCCC`, the outcome was inactive. Same read-out and setting: for `NC(N)=O` the value was “inactive”; for `CCCc1ccccc1`, “inactive”.

Take `CCCCCCCC/C=C\CCCCCCCC(=O)OC[C@@H](O)[C@H]1OC[C@H](O)[C@H]1O`: the result was inactive. Turning to `CCCCC(CC)C(=O)OCCOCCOCCOC(=O)C(CC)CCCC` (stereo not given), the result was inactive. `CCCCCCCC1CCC(=O)O1` (stereo not given): the outcome was inactive. Regarding `c1ccc(C(O[C@@H]2CCCN(CCc3ccc4c(c3)OCO4)C2)c2ccccc2)cc1`, the result was inactive. `CCOc1ccc2[nH]cc(C(=O)NCc3ccccc3)c(=O)c2n1`: the outcome was inactive. On to `COCc1nnc(-c2ccc[n+]([O-])c2)n1-c1c(Cl)c(Cl)cc2[nH]c(=O)c(=O)[nH]c12`, for which the result was inactive. For the compound `O=C(O)c1cccc(C(=O)O)c1`, the outcome was inactive.
